Unmarked numbers belong to inactive results. Active and inactive are the calls of the source. Cut-off read from the data, not from the text of the source, unless noted: active = inhibition above about 25%; inactive = the rest.
Key:
[1] = target: Nuclear receptor coactivator 1 (Homo sapiens) (UniProt Q15788); assay: NCOA1 GAL4-fusion reporter inhibition – cell-based, luminescence, quadruplicate, confirmation (AID 588820;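 active = mean inhibition above 46.68%, the untreated control wells mean plus 3 SD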;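 note: 0% = DMSO wells and 100% = gossypol 36 µM treated wells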); details: HEK293 GAL4-SRC1 luciferase reporter, at 3.6 µM, stronger effect = higher value
[2] = repression of VP16-driven luciferase reporter – cell-based, luminescence, high throughput, counter-screen for SRC1 inhibitor project (AID 588824); details: cell-based VP16 transactivation luciferase luminescence; at 3.6 µM; stronger effect = higher value

Nuclear receptor coactivator 1 (Homo sapiens), sequence (Q15788 whole entry, looked up, the tested form may be a part): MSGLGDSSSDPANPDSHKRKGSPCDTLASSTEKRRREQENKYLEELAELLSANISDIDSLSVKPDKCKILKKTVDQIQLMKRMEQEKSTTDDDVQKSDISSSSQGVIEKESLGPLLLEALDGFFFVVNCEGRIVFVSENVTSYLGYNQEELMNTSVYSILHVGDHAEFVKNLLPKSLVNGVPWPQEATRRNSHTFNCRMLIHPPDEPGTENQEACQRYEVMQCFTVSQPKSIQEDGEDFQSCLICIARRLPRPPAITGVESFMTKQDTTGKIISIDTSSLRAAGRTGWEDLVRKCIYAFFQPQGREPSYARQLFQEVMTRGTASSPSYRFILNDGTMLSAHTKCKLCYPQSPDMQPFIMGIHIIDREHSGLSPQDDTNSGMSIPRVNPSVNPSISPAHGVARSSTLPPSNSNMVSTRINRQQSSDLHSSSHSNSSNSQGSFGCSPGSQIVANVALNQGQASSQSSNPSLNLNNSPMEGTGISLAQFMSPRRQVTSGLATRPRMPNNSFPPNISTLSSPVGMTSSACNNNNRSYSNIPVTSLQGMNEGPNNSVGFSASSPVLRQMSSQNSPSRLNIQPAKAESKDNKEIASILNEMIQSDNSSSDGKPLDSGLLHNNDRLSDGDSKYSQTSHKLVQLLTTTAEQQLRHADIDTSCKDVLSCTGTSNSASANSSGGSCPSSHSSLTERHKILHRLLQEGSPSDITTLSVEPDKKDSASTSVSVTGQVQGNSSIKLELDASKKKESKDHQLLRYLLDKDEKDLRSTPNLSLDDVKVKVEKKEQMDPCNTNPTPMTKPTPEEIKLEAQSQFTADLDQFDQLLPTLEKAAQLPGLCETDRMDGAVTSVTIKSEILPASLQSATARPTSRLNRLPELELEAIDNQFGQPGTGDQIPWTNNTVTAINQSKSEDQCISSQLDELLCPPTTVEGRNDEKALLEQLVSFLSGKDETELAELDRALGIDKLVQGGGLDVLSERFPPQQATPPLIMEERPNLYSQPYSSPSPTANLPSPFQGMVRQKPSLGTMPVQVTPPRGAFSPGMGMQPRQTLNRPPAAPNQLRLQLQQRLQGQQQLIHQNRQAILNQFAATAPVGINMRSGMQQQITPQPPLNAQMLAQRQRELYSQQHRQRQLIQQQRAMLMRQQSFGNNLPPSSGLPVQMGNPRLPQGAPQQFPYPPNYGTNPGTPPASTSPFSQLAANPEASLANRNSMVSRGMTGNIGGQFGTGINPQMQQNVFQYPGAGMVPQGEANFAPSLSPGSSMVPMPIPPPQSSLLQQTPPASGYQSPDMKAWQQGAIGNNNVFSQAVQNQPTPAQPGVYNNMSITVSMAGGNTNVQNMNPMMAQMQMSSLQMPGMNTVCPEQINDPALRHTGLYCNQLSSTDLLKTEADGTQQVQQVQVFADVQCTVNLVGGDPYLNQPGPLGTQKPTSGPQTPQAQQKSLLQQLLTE

Row | SMILES | inhibition [1] | inhibition [2]
1 | COc1ccc(CCNC(=O)[C@H](CCSC)NC(=O)N2CCn3c2nc2ccccc23)cc1OC | 1.44% | -3.22%
2 | O=C(N/N=C/c1cc(Cl)ccc1O)c1ccccc1Br | 12.6% | 7.53%
3 | COc1ccc(S(=O)(=O)N(C)c2ccc(C(=O)Nc3cccnc3)cc2)cc1OC | 14.3% | 17.4%
4 | O=C(CNC(=O)c1cccc(F)c1)N/N=C/c1cc(Br)ccc1OC(=O)/C=C/c1ccco1 | 3.9% | 6.51%
5 | COc1cc(C(C)=O)ccc1OCC(=O)Nc1ccccc1N1CCCCC1 | 9.15% | 8%
6 | CC(=O)c1cccc(NC(=O)c2cc(Cl)sc2Cl)c1 | -60.7% | -30.6%
7 | CC1CCc2c(sc3ncnc(N4CCOCC4)c23)C1 (centres undefined) | 40% | 26.6% (active)
8 | CC1CN(c2nc3ccccc3nc2SCC(=O)Nc2cccc(C(F)(F)F)c2)CC(C)O1 (centres undefined) | -15.1% | 5.85%
9 | CC(=NCc1cccc(Cl)c1)c1nc(-c2ccco2)oc1O | 4.53% | 45% (active)
10 | COc1ccc(CCNc2ncnc3c2[nH]c2cc(OC)c(OC)cc23)cc1OC | -33.2% | -14.5%
11 | O=C(COC(=O)CCC(=O)c1ccccc1)Nc1nnc(-c2ccccc2)o1 | -19.6% | -8.55%
12 | CC(C)(C)c1ccc(-n2ncc3c2CCCC3NC(=O)CN2CCOC2=O)cc1 (centres undefined) | -6.1% | 7.65%

Reference: PubChem BioAssay
